Laboratory results as given in paper PMC4336329 (PLoS ONE, 2015).
In all, about 310,000 compounds went through this assay and about 14,000 (4.5%) showed an effect of 50% or more. Effects have a minus sign here. This excerpt belongs to a sample that is enriched for strong results.

These molecules were tested against human ether-à-go-go-related gene (hERG) potassium channel (human, UniProt Q12809) (assay: primary screen, population patch clamp on CHO cells stably expressing hERG; higher = less effect of the substance).
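Note: peak tail current of the secondary pulse compared with the same well before compound.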

human ether-à-go-go-related gene (hERG) potassium channel, sequence (Q12809 whole entry, looked up): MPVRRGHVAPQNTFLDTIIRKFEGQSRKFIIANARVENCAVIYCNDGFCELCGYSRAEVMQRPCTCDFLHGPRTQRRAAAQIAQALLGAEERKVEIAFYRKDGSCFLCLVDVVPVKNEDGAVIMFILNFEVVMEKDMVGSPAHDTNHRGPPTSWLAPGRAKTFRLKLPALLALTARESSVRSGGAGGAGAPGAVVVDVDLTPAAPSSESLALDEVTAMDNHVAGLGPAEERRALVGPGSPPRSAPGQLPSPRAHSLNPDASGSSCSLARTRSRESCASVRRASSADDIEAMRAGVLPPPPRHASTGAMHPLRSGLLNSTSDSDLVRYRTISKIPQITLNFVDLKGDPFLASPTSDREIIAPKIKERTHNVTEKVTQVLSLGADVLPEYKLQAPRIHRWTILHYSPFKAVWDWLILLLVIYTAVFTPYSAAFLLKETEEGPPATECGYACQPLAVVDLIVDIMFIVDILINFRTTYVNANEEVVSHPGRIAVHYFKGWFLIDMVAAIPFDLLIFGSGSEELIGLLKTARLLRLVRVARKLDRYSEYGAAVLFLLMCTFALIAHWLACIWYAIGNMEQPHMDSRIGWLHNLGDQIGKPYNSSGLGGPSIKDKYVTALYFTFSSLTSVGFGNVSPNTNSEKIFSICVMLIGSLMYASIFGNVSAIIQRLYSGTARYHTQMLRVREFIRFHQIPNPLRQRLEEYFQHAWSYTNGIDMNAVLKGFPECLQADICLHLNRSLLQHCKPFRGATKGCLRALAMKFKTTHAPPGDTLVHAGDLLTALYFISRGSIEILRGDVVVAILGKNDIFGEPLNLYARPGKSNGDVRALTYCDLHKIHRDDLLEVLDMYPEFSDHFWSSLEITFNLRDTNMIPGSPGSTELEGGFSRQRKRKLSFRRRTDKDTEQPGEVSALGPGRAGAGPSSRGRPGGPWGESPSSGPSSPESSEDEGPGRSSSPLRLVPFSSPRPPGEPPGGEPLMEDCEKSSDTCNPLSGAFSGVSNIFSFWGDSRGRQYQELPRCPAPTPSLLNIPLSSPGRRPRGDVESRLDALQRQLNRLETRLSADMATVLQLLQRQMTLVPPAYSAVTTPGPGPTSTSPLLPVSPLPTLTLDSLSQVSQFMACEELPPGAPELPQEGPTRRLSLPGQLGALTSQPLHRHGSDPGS

SMILES | hERG current change (%, negative = inhibition) at 10uM [%]
O=C(CNC(=O)c1cccs1)NCC(=O)OCc1ccccc1Cl | 2.85
COc1ccccc1OCC(=O)NCC(c1cccs1)N1CCOCC1 (centres unmarked) | -4.48
COc1ccccc1N1CCN(S(=O)(=O)CCNC(=O)C2CCCCC2)CC1 | -20.7
COc1ccc(OC)c(NC(=O)C2CCN(C(=O)C3CC(=O)N(c4ccc(C)cc4)C3)CC2)c1 (centres unmarked) | -37.7
CCOc1cc(N(CC)CC)ccc1/C=C(/C#N)c1nc2ccccc2[nH]1 | 0.119
COc1ccc(CNC(=S)N/N=C(/C)c2ccccc2)cc1 | -6.47
Cc1ccc(-c2ccc(/C=N/NC(=O)CN3CCOCC3)o2)cc1[N+](=O)[O-] | -29.5
CCc1ccc(C(=O)N/N=C/c2cccc3ccccc23)nc1 | 1.8
O=C(NCc1ccncc1)c1ccc(NS(=O)(=O)c2cccc([N+](=O)[O-])c2)cc1 | 19.2
CCN(CC)CCNc1ncnc2c1sc1nc(N3CCCC3)c3c(c12)CC(C)(C)OC3 | -65.5
COc1ccc(C(CNC(=O)c2cc(S(=O)(=O)N3CCCC3)ccc2Cl)N2CCCC2)cc1 (centres unmarked) | -31.6
c1ccc(-c2ccc3nnnn3n2)cc1 | 5.72
O=C(/C=C/c1cccs1)N1CCCC1 | 33.1
COc1cccc(C2CCCN2Cc2nc(-c3sccc3C)oc2C)c1 (centres unmarked) | 20.6
CCCc1ccc2oc(C(=O)N(C)Cc3nccs3)c(C)c2c1 | -48.3
Nc1cc(=O)[nH]c(SCc2nnnn2-c2ccc(Cl)cc2)n1 | 4.04
CCn1c(=O)cc(OCC(=O)NCCC(C)C)c2ccccc21 | 0.0582
Cc1cccc(NC(=O)c2sc3nc4c(c(-c5cccs5)c3c2N)CN(C)CC4)c1 | -51.6
O=C(Nc1ccc(C(=O)O)cc1)/C(=C\c1ccccc1)NC(=O)c1ccc(Br)cc1 | 7.33
CCn1c(N2CCN(C(=O)Nc3ccc(F)cc3)CC2)nc2ccccc21 | -68.2
COc1ccc(C(C)NCCC(c2ccc(OC(C)C)cc2)c2ccccc2OC)cc1 (centres unmarked) | -64.2
CCCN(CCC)CC(O)COc1ccc([N+](=O)[O-])cc1 (centres unmarked) | -77.1

SMILES | hERG current change (%, negative = inhibition) at 10uM [%]
CC(C)c1ccc(N(C(=O)c2ccco2)C(C(=O)NC2CCCC2)c2cccnc2)cc1 (centres unmarked) | -25.3
CC(=C1C(=O)c2ccccc2C1=O)N1CCN(CCN=CC2=C(O)CC(C)(C)CC2=O)CC1 | -42.3
CCn1c(CN2CCN(C(=O)c3ccco3)CC2)nc2c1c(=O)n(C)c(=O)n2C | -16.4
Cl.Clc1ccc(OCCCCN2CCc3ccccc3C2)cc1 | -68.1
CCOC(=O)c1[nH]cnc1C(=O)Nc1ccc(C)cc1 | 11.6
COc1ccc(CN2C=C3C(=O)C(C)(OC(=O)CCc4ccccc4)C(=O)C=C3C=C2c2ccc(C#N)cc2)cc1 (centres unmarked) | -31.7
O=C(COC(=O)c1cc([N+](=O)[O-])ccc1N1CCOCC1)NC1CCCCC1 | -30.7
CCc1nc(N2CCN(C(=O)c3ccco3)CC2)c2oc3ccccc3c2n1.Cl | -64.8
CC(C)n1cc(CN2CCC(C(=O)Nc3cccc(-c4cscn4)c3)CC2)cn1 | -32.8
Cn1c(SCC(=O)N/N=C/c2ccco2)nc2ccccc21 | -2.38
CCC1CCCCN1CC(=O)c1c(C)[nH]c2cc(C)ccc12 (centres unmarked) | -27.7
CC1Cc2nc(SCC(=O)Nc3nccs3)n(Cc3ccccc3)c(=O)c2S1 (centres unmarked) | 2.84
COc1cccc(CNS(=O)(=O)c2c(C)nc3sccn3c2=O)c1 | -13.6
Cc1cc(C(C)(C)C)oc1C(=O)OCC(=O)NC1CCCCC1 | 0.649
C=CCNC(=O)NC(=O)CN1C(=O)NC(c2ccccc2)(c2ccccc2)C1=O | -69.5
COc1ccc(C2=NOC(Cn3nc(C(=O)NCc4ccc(OC(F)(F)F)cc4)cc3-c3ccccc3)C2)cc1 (centres unmarked) | -3.95
Cc1ccc(-n2nc3c(=O)n(CC(=O)NCCC4=CCCCC4)nc(C)c3c2C)cc1 | 2.08
CCOC(=O)N1CCC(NS(=O)(=O)c2ccc3c(c2)CCN3C(C)=O)CC1 | -0.517
COc1ccc(NC(=O)CN(C)CC(=O)Nc2ccc(Cl)cc2[N+](=O)[O-])cc1 | -48
COCCCNc1nc2c(c(=O)[nH]c(=O)n2C)n1CC(O)COc1ccccc1C (centres unmarked) | -7.62
O=C1NC(=O)C2(Cc3cc([N+](=O)[O-])ccc3N3CCN(C(=O)c4ccccc4)CC32)C(=O)N1 (centres unmarked) | 23
CCOC(=O)N1CCN(C(=O)CNC(=O)c2ccc(Br)o2)CC1 | 11.7
